MLL AF4-AF9 inh – inhibitors of human MLL-AF4/AF9 interaction | P42568 | AlphaScreen, biotin-AF4 peptide binding to FLAG-AF9 | inhibition, % at 10 µM | 350,000 compounds, 0.47% hits | AID 651704;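 active = every replicate reaching a set inhibition limit, whatever the replicate mean, cut at about 25% in these data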;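 note: 0% = plate neutral control median and 100% = total signal loss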
Target sequence (P42568 whole entry, looked up): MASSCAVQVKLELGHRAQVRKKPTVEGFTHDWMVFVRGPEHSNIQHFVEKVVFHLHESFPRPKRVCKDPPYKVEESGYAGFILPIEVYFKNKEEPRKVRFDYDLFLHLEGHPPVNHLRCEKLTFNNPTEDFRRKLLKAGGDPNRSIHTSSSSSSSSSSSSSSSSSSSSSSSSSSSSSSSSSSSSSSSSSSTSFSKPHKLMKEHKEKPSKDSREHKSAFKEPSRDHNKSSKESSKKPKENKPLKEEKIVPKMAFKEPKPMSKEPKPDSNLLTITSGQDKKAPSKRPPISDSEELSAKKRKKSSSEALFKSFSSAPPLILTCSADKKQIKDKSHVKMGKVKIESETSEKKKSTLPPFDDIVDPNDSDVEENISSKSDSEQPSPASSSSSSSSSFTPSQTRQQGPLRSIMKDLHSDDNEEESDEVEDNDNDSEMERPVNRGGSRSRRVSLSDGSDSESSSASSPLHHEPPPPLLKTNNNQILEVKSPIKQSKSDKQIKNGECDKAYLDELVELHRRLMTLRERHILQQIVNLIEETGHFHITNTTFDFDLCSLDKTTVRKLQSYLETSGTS
esBAF inh – SWI/SNF esBAF complex inhibition; mouse ES cells, Bmi1-luciferase knock-in reporter, 24 h; 100% = twice the neutral-well signal; reporter increase, % at 12.5 µM; 350,000 compounds, 2% hits; in the data active = activation above about 40%;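 note: 0% = median of the plate's neutral control wells and 100% = double that signal; a rise in the Bmi1 reporter signal indicates esBAF inhibition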
MITF act – increases MITF-driven TRPM1 promoter luciferase signal; activation, % at 12.5 µM; SK-MEL-5 TRPM1-promoter luciferase, 24 h; % of positive control, neutral wells = 0; 300,000 compounds, 0.75% hits; AID 588334;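 active = mean activation of at least 80% with every replicate also reaching 80%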;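 note: 0% = neutral control wells and 100% = parthenolide positive control wells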
rRNA inh HTS – inhibits bacterial ribosomal RNA function over humanized ribosomes. GFP signal change (wild-type ribosome), % (test concentration not listed). 350,000 compounds, 1.6% hits. AID 720706. E. coli WT GFP vs humanized-ribosome RFP mutants, fluorescence, 24 h; stronger effect = lower value; DMSO median 0, no signal -100;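 active = significant combined selectivity score with lowered wild-type GFP, culture density cut under 30%, mutant RFP and density less affected; inactive = any of these conditions unmet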
Wnt act – activators of Wnt/beta-catenin signaling. Wnt/beta-catenin reporter cell assay, activator, plate reader. activation, % at 9.35 µM. 300,000 compounds, 1.2% hits; in the data active = activation above about 30%, passing the limit was not always enough;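 note: 0% = neutral control wells and 100% = positive control wells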
Active calls of the source: *; · = not tested or not shown. Shown are actives, neighbours in structure and some others; about 3.7% of the full set was active somewhere.

SMILES	MLL AF4-AF9 inh	esBAF inh	MITF act	rRNA inh HTS	Wnt act
COc1ccc(SCC2CN(C)CCC2c2ccc(F)cc2)cc1 (stereo not drawn)	2	·	·	-33*	2
O=C(NCNC(=O)NC1C(=O)NC(=O)N1CO)NC1C(=O)NC(=O)N1CO (stereo not drawn)	-3	-4	-5	·	-4
O=C(c1ccc(N2CCCCC2)c([N+](=O)[O-])c1)N1CCC2(CC1)OCCO2	1	0	-3	-14	0
Cc1ccnc(NC(=O)CCCc2ccc(N(CCCl)CCCl)cc2)n1	26*	-22	-6	19	4
CCN(CC)c1ccc(/C=C2\C(=O)NC(=S)N(C)C2=O)o1	-2	6	·	7	37*
O=S(=O)(c1ccccc1)C1CN1c1c(F)c(F)c(F)c(F)c1F (stereo not drawn)	-5	·	·	17	-2
COc1ccccc1N1CCN(Cc2ccc(Br)cc2)CC1	11	4	·	-28*	-3
CN1CC(Br)C(=O)NC1=O (stereo not drawn)	-1	3	-14	12	0
Cc1nc2c(-c3ccccc3)c(C)nn2c(C)c1CCC(=O)N1CCC2(CC1)OCCO2	·	-3	·	·	-3
CC[C@@H]1c2ccccc2[C@@H]2CC[C@H]1N2c1ccccc1	4	·	·	-22	-4
CCOc1ccc(-c2cc(C(=O)N3CCC4(CC3)OCCO4)c3ccccc3n2)cc1	7	·	100*	17	24
CCCCC1(CN2CCCC2=O)C(=O)NC(=O)NC1=O	·	0	-2	·	·
CCOc1ccc2nc(N=Nc3c(O)[nH]c(=O)[nH]c3=O)sc2c1	2	-9	-7	-20*	1
O=C1NC(=O)N(Cc2ccco2)C(=O)/C1=C/c1ccc(-c2cccc([N+](=O)[O-])c2)o1	·	·	-14	·	·
O=C(COC(=O)c1ccc(O)cc1)Nc1ccc(Cl)cc1C(=O)c1ccccc1	4	·	58	-43*	-7
c1ccc(-c2ccc3c(c2)CNCc2cnnn2-3)cc1	-1	13	·	10	-1
CCOC(=O)CC1c2ccccc2-n2nncc2CN1Cc1ccc(OC)cc1 (stereo not drawn)	-1	-1	-5	-9	-2
CCOc1ccc2nc(N=Nc3c(O)[nH]c(=S)[nH]c3=O)sc2c1	0	·	5	-34*	-1
O=P1(c2ccccc2)Nc2ccccc2N1c1ccccc1 (stereo not drawn)	28*	·	-4	-57	-8
CCCCn1nnnc1C(C1CC1)N1CCC(n2c(=O)[nH]c3ccccc32)CC1 (stereo not drawn)	-84	4	·	-20*	-2
C=CCn1c(O)c(C(C)=NCc2ccco2)c(=O)[nH]c1=O	·	-7	4	·	-1
CC1CCCN(c2ccc(C(=O)N3CCC4(CC3)OCCO4)cc2[N+](=O)[O-])C1 (stereo not drawn)	4	-1	-2	-30*	-2
NNP(=O)(CC(=O)c1ccccc1)c1ccccc1 (stereo not drawn)	-1	·	·	12	-2
Oc1ccc(/C=N/NP(=S)(c2ccccc2)c2ccccc2)cc1O	-37	3	-5	-21*	·
COc1ccc(-c2cc(C(=O)N3CCC4(CC3)OCCO4)c3ccccc3n2)cc1	0	41*	48	-3	8
SMILES	MLL AF4-AF9 inh	esBAF inh	MITF act	rRNA inh HTS	Wnt act
COc1ccc(CC2(CCc3ccncc3)C(=O)NC(=O)NC2=O)cc1OC	0	-3	0	-1	37*
CCN(CC)c1ccc(C=C2C(=O)N(C)C(=S)N(C)C2=O)o1	-6	·	29	6	14
Cc1cc(C)cc(OCCOc2cccc(C=C3C(=O)NC(=O)NC3=O)c2)c1	-1	15	·	-9	3
COc1cc(O)cc2c1cc([N+](=O)[O-])c1c(C(=O)O)cc3c(c12)OCO3	1	-11	-7	-11	-2
c1cc2c(cc1-c1ccc3c(c1)OCO3)CNCc1cnnn1-2	-2	51*	·	11	-1
CCCCn1c(O)c(C(C)=NCc2ccco2)c(=O)[nH]c1=O	0	-7	·	15	45*
COc1ccc(-c2ccc3c(c2)CNCc2cnnn2-3)cc1	0	36	·	5	2
Cc1cc(N=Nc2ccccc2C)ccc1N	13	31	35	-60	55*
COc1ccc(C(C)=O)cc1CC(C(=O)c1ccccc1)N(C)C (stereo not drawn)	·	41*	28	·	9
CN(C)P1(=O)N(C)CCN1C	-6	0	·	·	·
N#CC1C(C#N)C2CCC1C1C2N1c1ccccc1 (stereo not drawn)	-1	-4	-7	1	47*
NCC(=O)c1ccccc1	0	67*	54	·	15
Cc1ccc(OCCOc2cccc(C=C3C(=O)NC(=O)NC3=O)c2)cc1	-4	-1	-35	6	37*
COC(=O)c1c(C)[nH]c(C(=O)C(Cc2ccccc2)N(C)C)c1C (stereo not drawn)	·	17	5	·	·
Fc1cccc(-c2ccc3c(c2)CNCc2cnnn2-3)c1	-1	43*	·	8	1
Cc1nc(Cl)sc1C(=O)Nc1ccc2ccccc2c1	-3	·	54	-31*	14
CC1CCC(C(=O)NC(C(=O)N2CCC3(CC2)OCCO3)C(C)C)CC1 (stereo not drawn)	·	-10	·	·	·
C#CC1(O)C=CC2C3CCC4=CC(=O)CCC4C3CCC21CC (stereo not drawn)	-1	-1	-8	-20*	1
Cc1nc2c(c(C)nn2-c2ccccc2)c(C)c1CCC(=O)N1CCC2(CC1)OCCO2	·	55*	6	·	·
Fc1cccc(F)c1-c1nc(-c2ccc(Cl)cc2)no1	5	64*	·	-1	65*
OC1CN2CCCC(O)C2C1O (stereo not drawn)	-1	·	·	·	-2
O=C(C1CCN(c2nc3ccc(Br)cc3s2)CC1)N1CCC2(CC1)OCCO2	·	64*	19	·	·
FC(F)(F)c1cccc(NC2=NCCS2)c1	-11	·	·	-18	-5
CC(C)(C)C(=O)O[C@H]1CC[C@@]2(C)C(=CC(=O)C3C2CC[C@]2(C)C(=O)[C@H](O)CC32)C1 (stereo partly drawn)	-1	2	-14	-4	-8
CN1C(=O)NC(=O)C(N=Nc2ccc(Cl)cc2)C1=O (stereo not drawn)	-1	42*	11	-2	18
SMILES	MLL AF4-AF9 inh	esBAF inh	MITF act	rRNA inh HTS	Wnt act
C=CCN1C(=O)NC(=O)/C(=C\c2ccc(-c3ccccc3[N+](=O)[O-])o2)C1=O	-1	·	-26	18	48*
COc1cccc(C2CCN(C)C2)c1 (stereo not drawn)	1	-1	·	-1	1
CCC1(O)CCC2C3CCC4=CC(=O)CCC4C3CCC21CC (stereo not drawn)	-11	-2	2	-34	-5
CN=C(SCC(=O)c1cccc(Cl)c1)c1c(O)n(C)c(=O)n(C)c1=O	-2	·	-14	-7	-1
Nc1ccc(N=Nc2ccccc2)cc1	5	·	35	-4	16
O=c1[nH]c2ccccc2n1C1CCN(Cc2ccc(-c3nc4ccccc4nc3-c3ccccc3)cc2)CC1	2	·	·	-2	-2

Assay outcomes as filed in PubChem BioAssay.
